# Screening results from PubChem BioAssay.
# SARS 3CLpro inh – SARS-CoV 3CLpro protease inhibitors, primary screen, biochemical, quenched FRET | recombinant SARS-CoV 3CLpro, quenched FRET peptide cleavage | inhibition, % at 6 µM | 0.14% of 290,000 active; in the data active = inhibition above about 12%
# Anthrax LF inh2 – Bacillus anthracis LF protease inhibitors, primary screen, biochemical, multiplex microsphere, MLPCN library; Lethal factor (Bacillus anthracis), P15917; multiplex microsphere protease cleavage assay; inhibition, % at 10 µM; 0.12% of 360,000 active; AID 588501, 2011; note: plate controls were buffer without enzyme for full effect and enzyme alone for no effect
# Target sequence (P15917 whole entry, looked up): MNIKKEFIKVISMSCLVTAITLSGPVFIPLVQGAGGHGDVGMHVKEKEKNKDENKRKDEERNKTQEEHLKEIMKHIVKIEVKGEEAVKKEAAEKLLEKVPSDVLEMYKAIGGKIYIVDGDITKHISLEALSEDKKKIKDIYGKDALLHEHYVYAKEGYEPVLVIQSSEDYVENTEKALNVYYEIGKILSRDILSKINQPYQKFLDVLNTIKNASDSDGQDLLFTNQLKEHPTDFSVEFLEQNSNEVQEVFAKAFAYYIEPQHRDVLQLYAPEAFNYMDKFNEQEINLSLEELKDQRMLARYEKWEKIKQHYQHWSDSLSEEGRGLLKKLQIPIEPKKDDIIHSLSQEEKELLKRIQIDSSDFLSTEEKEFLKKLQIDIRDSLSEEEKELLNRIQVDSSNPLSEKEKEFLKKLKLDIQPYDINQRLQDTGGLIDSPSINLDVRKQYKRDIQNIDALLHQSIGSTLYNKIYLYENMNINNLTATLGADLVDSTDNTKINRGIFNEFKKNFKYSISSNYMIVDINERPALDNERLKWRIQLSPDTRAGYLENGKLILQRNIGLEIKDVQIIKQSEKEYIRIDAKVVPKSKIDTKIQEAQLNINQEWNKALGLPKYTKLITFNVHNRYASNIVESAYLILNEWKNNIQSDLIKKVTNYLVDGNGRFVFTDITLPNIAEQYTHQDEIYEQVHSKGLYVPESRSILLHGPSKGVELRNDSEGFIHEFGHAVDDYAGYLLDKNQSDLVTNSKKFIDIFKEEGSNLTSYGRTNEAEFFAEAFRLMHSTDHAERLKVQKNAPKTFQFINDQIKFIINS
# BoNT A protease – BoNT/A light chain protease inhibitors, primary screen, biochemical, flow cytometry, MLPCN library. multiplex microsphere protease substrate cleavage. inhibition, % at 10 µM. 0.17% of 360,000 active. AID 588499, 2011; note: plate controls were buffer without enzyme for full effect and enzyme alone for no effect
# BoNT-F LC inh – BoNT/F light chain protease inhibitors, primary screen, biochemical, flow cytometry, MLPCN library; Botulinum neurotoxin type F light chain protease (Clostridium botulinum); inhibition, % at 10 µM; Multiplex microsphere protease cleavage assay; 0.22% of 360,000 active; in the data active = inhibition above about 35%, passing the limit was not always enough; inconclusive = no clear call, values can overlap the other calls; note: plate controls were buffer without enzyme for full effect and enzyme alone for no effect
# Bead autofluor – counter-screen for toxin protease inhibitors: compound fluorescence; compound autofluorescence counterscreen, microsphere flow cytometry; hits give high values; fluorescence intensity (test concentration not listed); AID 624483; 3.1% of 360,000 active; in the data active = fluorescence intensity above about 16000; inconclusive = no clear call, values can overlap the other calls
# * hit, by the source's call; ? = inconclusive; nt = not tested or not shown. The list is not random: actives were taken first. Their share in the collection is about 3.5%. Cut-off read from the data, not from the text of the source, unless noted: active = inhibition above about 30%; inconclusive = no clear call, values can overlap the other calls; inactive = below that.
SMILES,SARS 3CLpro inh,Anthrax LF inh2,BoNT A protease,BoNT-F LC inh,Bead autofluor
CCOc1cccc(OCCCCN2CCCCC2)c1,-4.5,-7.4,0.9,0.5,10400
Cc1ccc(SCC(=O)NCCN2C(=O)CSC2=O)c(C)c1,1.8,-2.5,0.0,9.4,2956
CC(C)(C)NS(=O)(=O)c1ccc(NS(C)(=O)=O)cc1,3.0,-0.9,?,-2.7,16636*
CCOC(=O)c1sc(NC(=O)CN(CC(C)C)CC(C)C)c(C(=O)OCC)c1C,0.3,-2.2,-3.9,-7.9,22136*
Sc1oc(-c2ccccc2)cc1C=Nc1ccccc1,3.2,-4.1,-2.1,-8.7,24473*
COc1cc(C=O)ccc1Oc1nnnn1-c1ccc(C(N)=O)cc1,1.1,-1.4,0.1,-1.0,16078
NS(=O)(=O)c1ccc(CNC(=O)NC23CC4CC(CC(C4)C2)C3)cc1,1.5,-15.7,?,10.9,17603*
CC(=O)N(Cc1cccnc1)Cc1cc2ccccc2[nH]c1=O,3.0,-1.1,-0.3,-1.5,23316*
COC(=O)c1[nH]c2cccc(OC)c2c1NC(=O)CN1CCOCC1,-3.0,2.2,-0.7,-4.5,2909
O=C(Nc1nnc(SCC(=O)N2CCOCC2)s1)C1CC(=O)N(c2ccc(F)cc2)C1 (centres undefined),1.2,1.9,0.2,-0.1,5373
CC12CCC(C(=O)NCCCN3CCOCC3)(OC1=O)C2(C)C (centres undefined),1.4,-1.3,-1.9,-3.5,22515*
CCCCCCOc1ccc(C(=O)n2cnc(N)n2)cc1,1.0,0.8,1.8,-2.0,21741*
O=C(CCC(=O)NC1CCCCCC1)Nc1nnc(C(F)(F)F)s1,-2.8,-6.3,?,5.6,21138*
O=C1/C(=C/c2cc([N+](=O)[O-])ccc2Cl)N2CCC1CC2,2.1,5.4,-0.4,-1.6,16507*
Cc1ccc(CC(CC(=O)O)C(=O)NC2CCCCC2)cc1 (centres undefined),-0.7,-2.4,-1.3,-2.8,22833*
C[C@H](NC(N)=O)C(=O)Nc1ccc(OCc2ccccc2)cc1,6.3,-5.3,-0.5,0.6,4068
CCCN1C=CC(=C2C(=O)c3ccccc3C2=O)C=C1,-4.7,-0.6,1.7,-1.4,15675
COC(=O)C1CN(C(=O)COc2cccc(C)c2C)c2ccccc2O1 (centres undefined),0.9,3.4,-0.8,13.9,3446
CC(C)Cn1nc(NC(=O)C(C)(C)C)c2cc3ccccc3nc21,-0.9,4.1,-0.6,-7.2,7060
CC(NC(=O)Nc1ccc2c(c1)OCO2)C1CCCO1 (centres undefined),-3.8,-1.4,1.0,1.6,23219*
Cc1ccc(C(=O)NCc2nnc(SCC(=O)Nc3ccccc3)n2C)cc1,2.6,-0.9,-0.9,-4.0,2168
CCN(CC)C(=S)SCC(=O)Nc1ncc2c(n1)CC(C)(C)CC2=O,-1.0,?,-3.0,-22.7,4709
O=C(CCn1c(=O)c2ccccc2n(CC(=O)NCCC2=CCCCC2)c1=O)NCc1ccco1,-3.0,-2.4,-0.2,-7.4,2404
CC12CCC(C(N)=O)(C1Br)C2(C)C (centres undefined),2.9,1.4,0.1,-0.4,2139
CC(C)(C)C1CCc2onc(C(=O)N3CCOCC3)c2C1 (centres undefined),-3.1,0.9,0.3,0.0,11821
SMILES,SARS 3CLpro inh,Anthrax LF inh2,BoNT A protease,BoNT-F LC inh,Bead autofluor
COCc1cc(=O)[nH]c(SCC(=O)Nc2ccccc2)n1,-5.7,-4.5,?,-1.9,22752*
COC(=O)c1ccccc1N=Cc1c(O)[nH]c(=O)[nH]c1=O,-1.1,-13.5,-0.2,8.9,3521
CN(/N=C/c1c[nH]c2ccccc12)c1cnn(-c2ccc(F)c(Cl)c2)c(=O)c1Cl,-4.0,-3.5,-1.0,0.1,20923*
COc1cccc(OCCN2CCN(c3ncnc4c3cnn4-c3ccccc3)CC2)c1,-2.4,-3.0,-1.8,-7.2,16922*
Nc1ccc2c3c(cccc13)-c1ccccc1-2,nt,-5.3,4.2,-5.9,4925
CCCCCC1CC(CC(=O)O)C(=O)O1 (centres undefined),6.4,-3.4,-0.6,-4.4,3926
CN(CC(=O)O/N=C(\N)c1ccccn1)S(=O)(=O)c1ccccc1,7.6,-4.9,2.6,1.3,19036*
O=C(CSc1ncn[nH]1)Nc1ncc(C(F)(F)F)cc1Cl,3.8,-2.1,-0.2,-8.9,4354
COc1ccc(C=C2C=C(C(C)(C)C)C(=O)C(C(C)(C)C)=C2)cc1OC,4.3,23.7,85.5*,24.7,4135
O=C(CN1CCN(Cc2ccccc2)CC1)NCC1COc2ccccc2O1 (centres undefined),-3.9,-1.6,-1.3,-2.7,23257*
CC(C)CSc1nnc2c(n1)[nH]c1ccccc12,1.5,-0.3,1.0,9.3,11366
COc1ccc2cc(CN(Cc3cccs3)Cc3nnnn3Cc3ccccc3)c(=O)[nH]c2c1,1.3,-1.9,-0.7,-2.6,24337*
O=S(Cc1ccccc1)CC(O)(c1ccccc1)c1ccccc1 (centres undefined),8.4,-1.6,-1.9,-4.4,21390*
COc1ccc(-c2cc(C(=O)N3CCc4ccccc4C3)no2)cc1OC,-4.5,-5.1,-1.3,-3.8,21095*
CCc1ccc(CNc2ccc3c(c2)ncn3C)cc1,3.9,-2.6,3.8,0.9,21662*
CC(C)N(Cc1ccccc1)C(=O)COC(=O)c1ccc2ncsc2c1,nt,-6.3,-0.4,4.4,7988
N#Cc1c(SCC(N)=O)nsc1SCc1ccccc1Cl,0.4,0.4,-0.1,-2.6,2156
Cc1nc(C)c(C(=O)Nc2cccc(Cl)c2)o1,-6.2,-2.4,0.4,-5.5,11479
CCn1cc(C(=O)O)c(=O)c2cc(F)c(N3CCNCC3)nc21,nt,-11.8,-1.3,-11.5,6008
COC(=O)c1cc(OC)c(OC)cc1NC(=O)CSCc1c(C)noc1C,nt,-10.7,-0.6,-3.4,4070
C=CCc1ccc(OCC(O)CN2CCN(c3ccccc3)CC2)c(OC)c1 (centres undefined),7.5,23.6,0.0,-32.7,4516
CSc1nc2n(n1)C(c1cc(Br)ccc1F)C(C(=O)N(C)C)=C(C)N2 (centres undefined),-0.7,-5.9,-2.2,-4.0,20105*
O=S(=O)(Nc1ccc2c(c1)OCO2)c1ccccc1,-0.2,-1.8,?,-7.7,23731*
O=C(Nc1c(Cl)cccc1Cl)c1cc(=O)n(Cc2ccccc2)c(=O)[nH]1,5.2,1.7,?,-0.6,21337*
O=C(CSC(=S)N1CCOCC1)Nc1nc(-c2ccccc2)c(-c2ccccc2)o1,2.5,-1.7,0.3,-1.6,6109
SMILES,SARS 3CLpro inh,Anthrax LF inh2,BoNT A protease,BoNT-F LC inh,Bead autofluor
Cn1c(SCc2ccc(Cl)cc2)nc(C(F)(F)F)cc1=O,-2.6,-4.4,-2.2,-6.5,20153*
O=C(Cn1nnc(-c2cccs2)n1)NCc1ccccc1,1.7,3.7,0.5,-6.1,2027
CCNC(=O)COc1ccc2ccccc2c1,4.3,-6.5,-2.5,-18.1,4284
COc1ccc([N+](=O)[O-])cc1NC(=O)CCC(=O)c1cccs1,-1.0,3.1,0.4,-1.4,3124
CC(=O)c1ccc(NS(=O)(=O)c2ccccc2)cc1,3.4,2.7,-1.7,-1.3,21657*
c1ccc(C2OC3c4cccc5cccc(c45)C3N2c2ccccc2)cc1 (centres undefined),3.3,-4.3,?,-3.9,22884*
